Screening data (PubChem)
The sample as a whole holds a higher share of hits than the screen did.
Shiga toxin inh: Shiga toxin inhibition | Vero cells, Shiga toxin protein synthesis inhibition reporter | actives 9.2% (n = 290,000) | inhibition, % at 38.7 µM; in the data active means inhibition mostly above about 28%, no sharp cut-off; inactive means mostly below about 43%; further: 0% is about no effect
Cycloheximide cs: affects cycloheximide protein synthesis inhibition readout, counter-screen; cell reporter, cycloheximide protein synthesis inhibition counterscreen; max response, %; actives 12% (n = 300,000); in the data active means max response mostly above about 13%, no sharp cut-off; inactive means mostly below about 14%; further: read at 38.3 µM for the half of the compounds with a filed dose; 0% is about no effect
RE007 growth inh: less growth of the S. pombe RE007 Vpr strain | S. pombe RE007 Vpr strain, BacTiter-Glo ATP luminescence, 24 h | Potency, µM (titrated, usually from 92.2 µM), for the others: at the highest dose activity change, negative = less growth, most hits filed as inhibitors | actives 0.21% (n = 360,000); active means well fitted falling curve with a large enough effect; inconclusive means small, poorly fitted or top-dose-only effect; inactive means no such curve, though single readings can be large or run the other way; further: potency means the concentration at half of the fitted maximal effect; on the % scale 0 is the no-effect control and ±100 the full control effect; nearly all actives have a fitted effect of over 50% in size
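Fission yeast strain RE007, carrying one chromosomally integrated HIV-1 vpr copy, was seeded at OD 0.01 in PMG+AL medium with 23 nL pinned compound. After 24 h at 30 °C and 99% humidity, viability was read by BacTiter-Glo luminescence.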
Tb PYK inh: blocks Trypanosoma brucei pyruvate kinase | TbPYK enzyme, Kinase-Glo Plus ATP luminescence, 45 min | Potency, µM (highest dose often 76.8 µM), inactives show at the highest dose activity, negative = inhibition, usual class: inhibitors | actives 0.12% (n = 410,000) | AID 624173; further: potency means the concentration at half of the fitted maximal effect; on the % scale 0 is the no-effect control and ±100 the full control effect; nearly all actives have a fitted effect of over 50% in size
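Assay buffer: 50 mM TEA pH 7.2, 100 mM KCl, 10 mM MgCl2, 0.05% BSA, 0.01% Tween-20. Pyruvate kinase from T. brucei plus substrate met compound, then ADP (130 uM final). Luminescence was read post 45 min RT.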
FBPA Giardia inh: blocks Giardia fructose-bisphosphate aldolase activity | A8B2U2 | purified Giardia FBPA | Potency, µM (doses to about 59.6 µM), without a hit: at the highest dose activity, negative = inhibition, actives largely listed as inhibitors | actives 0.71% (n = 290,000); further: potency means the concentration at half of the fitted maximal effect; on the % scale 0 is the no-effect control and ±100 the full control effect; nearly all actives have a fitted effect of over 55% in size
Target sequence (A8B2U2 whole entry, looked up): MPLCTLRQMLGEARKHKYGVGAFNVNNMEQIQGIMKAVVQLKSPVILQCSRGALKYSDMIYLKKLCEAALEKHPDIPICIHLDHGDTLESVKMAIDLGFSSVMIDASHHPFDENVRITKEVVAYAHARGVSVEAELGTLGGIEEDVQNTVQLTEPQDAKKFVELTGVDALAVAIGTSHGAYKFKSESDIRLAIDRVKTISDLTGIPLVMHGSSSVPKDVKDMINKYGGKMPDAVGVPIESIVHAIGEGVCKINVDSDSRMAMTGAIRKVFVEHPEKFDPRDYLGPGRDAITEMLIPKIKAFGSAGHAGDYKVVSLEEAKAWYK
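40 nM FBPA preincubated 10 min at RT with compound (up to 57.5 uM final), then substrate plus GAPDH/TPI/NAD/arsenate coupling and diaphorase/resazurin added. Fluorescence read after 20 min at RT, 525/598 nm.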
LmPK inhibitor: inhibitors of Leishmania mexicana pyruvate kinase; Q27686; purified LmPK, Kinase-Glo ATP luminescence, 1 h; Potency, µM (doses to about 57.5 µM), inactives show at the top dose activity change, negative = inhibition, actives largely listed as inhibitors; actives 0.37% (n = 290,000); AID 1721; further: potency means the concentration at half of the fitted maximal effect; on the % scale 0 is the no-effect control and ±100 the full control effect
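Screened at intermediate enzyme activity to detect both inhibitors and activators: LmPK at 0.1 nM, with a 0.5 nM enzyme column as activation reference. PEP 0.5 mM, ADP 0.1 mM; ATP detected by luminescence after 1 h.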
Starred values were filed as active, the others as inactive; ? = inconclusive; . = no result shown; + = active, no number. Unless noted, the call rests on the fitted dose curve; in most records, active means well fitted curve in the direction sought with a large enough effect; inconclusive means small, poorly fitted or top-dose-only effect, or another doubt; inactive means no such curve, though single readings can be large; an effect the other way counts as inactive or inconclusive.

SMILES | Shiga toxin inh | Cycloheximide cs | RE007 growth inh | Tb PYK inh | FBPA Giardia inh | LmPK inhibitor
COc1ccc(O)c(C(=O)CC(=O)c2ccc(F)cc2)c1 | 51 | 20* | ? | 1% | ? | -11%
Cc1ccn2cc(-c3cccc(S(=O)(=O)N4CCCC4)c3)nc2c1 | 98 | 19* | 2% | -3% | -17% | 2%
COC(=O)CCCC(=O)N1CCC(n2nccc2NC(=O)CCOc2ccccc2)CC1 | 34 | 21* | 1% | 7% | 2% | -8%
Cc1ccc(C)c(OCC(=O)N2CCc3ccccc3C2)c1 | 26 | 13* | 9% | -15% | 3% | 2%
COc1ccc(C2C3=C(N=C4SCC(=O)N42)c2ccccc2CC3)cc1 (centres undefined) | 76* | 39* | -11% | -4% | ? | -10%
Cc1c2cnn(CC(=O)N3CCC4(CC3)OCCO4)c(=O)c2c(C)n1Cc1ccccc1 | -14 | -2 | 5% | 6% | 0% | -9%
CC(=O)N1CCc2cc(N=NC3=C(O)CCCC3=O)ccc21 | 92* | 31* | 7% | -7% | -8% | -10%
Cc1nc(N2CCC3(CC2)OCCO3)c2nnn(Cc3ccccc3F)c2n1 | 57* | 43* | 12% | 6% | -4% | 8%
O=C(NCCc1ccccc1)C(=O)c1cn(CC(=O)N2CCCC2)c2ccccc12 | 6 | 19* | -6% | -10% | . | 0%
CC(=O)Nc1ccc(S(=O)(=O)Oc2ccc(C=O)cc2)cc1 | -4 | -2 | . | -10% | 5% | 1%
Cc1cc(Br)cn2c(Cc3cccc(F)c3)c(C3CCCCC3)nc12 | . | . | ? | 5% | . | .
OC1CCCN(c2c3c(nc4cc(-c5cccc(F)c5)nn24)CCCC3)C1 (centres undefined) | 80* | 57* | 1% | -7% | -19% | -5%
N/C(=N\OC(=O)COc1ccc2ccccc2c1Br)c1ccccn1 | 119* | 56* | -11% | 4% | -12% | -2%
Clc1cccc2sc(N3CCOCC3)nc12 | . | . | -13% | -5% | . | .
CC(=O)Nc1nccc(-c2cc(-c3ccccc3)no2)n1 | 53* | 30* | -22% | 0% | 2% | -13%
Cc1ccc(Cn2nc(C)cc2C(=O)Nc2ccc(Cl)cc2)cc1 | 72* | 39* | 3% | 0% | -12% | 1%
CCCCN1C(=O)C(NC(=O)C2CC2)(C(F)(F)F)C2=C1CC(C)(C)CC2=O (centres undefined) | -15 | -3 | -4% | 5% | -2% | 7%
Cc1ccc(C(=O)Nc2nc3ccc(S(C)(=O)=O)cc3s2)o1 | 44* | 34* | ? | -17% | 2% | 14µM*
Fc1ccccc1-c1nc2ncccc2o1 | 58* | 23* | -21% | 2% | 2% | -17%
COc1ccc2oc(=N)c(C(=O)Nc3ccc(C)cc3)cc2c1 | 27 | 13 | -3% | 2% | 7% | -2%
CCN(CC)C(=O)c1cc(-c2ccc(Br)cc2)on1 | 90* | 47* | -6% | -7% | 11% | 0%
CCOC(=O)Cc1csc(NC(=O)c2csc(C)c2)n1 | 35* | 28* | 3% | -4% | 12% | 0%
CCCCCCOc1ccc(CN2CCN(CCO)CC2)cc1 | 61* | 38* | -26% | 1% | 8% | -4%
CCCC(=O)Nc1ccc(Oc2ccc(NC(=O)CCC)cc2)cc1 | -2 | 9 | -1% | 6% | 0% | -1%
O=C(CSc1ncnc2ccccc12)c1ccc2c(c1)OCCO2 | 185* | 46* | 0% | 2% | -7% | 1%
SMILES | Shiga toxin inh | Cycloheximide cs | RE007 growth inh | Tb PYK inh | FBPA Giardia inh | LmPK inhibitor
Cn1c(SCc2cccc3ccccc23)nnc1-c1ccco1 | 6 | 6 | -25% | -17% | -5% | -4%
N#Cc1ccc(CSc2nc(N)cc(N)n2)cc1 | 13 | 7.9* | 4% | -21% | -10% | -2%
Cc1cccc(OCc2nc(-c3ccc(Br)o3)no2)c1 | 92* | 13 | -6% | -1% | 5% | 16%
Cc1cccc(CNC(=O)C2CCC(=O)N(CCc3cccc(F)c3)C2)n1 (centres undefined) | 0 | -2 | -4% | 0% | -17% | -7%
CC(CNC(=O)c1cc(COc2ccc3ncccc3c2)on1)c1ccccc1 (centres undefined) | -4 | -1 | -4% | 2% | -2% | 6%
CCCC[C@@H]1CCCO[C@@](C(=O)NCC2CC2)(C(F)(F)F)C1 | -7 | -4 | . | . | 2% | .
Cc1c(CC(=O)NCc2ccc(F)cc2)c(=O)oc2cc(O)c(Cl)cc12 | . | . | . | -4% | . | .
CCOC(=O)CCN(c1ccccc1)S(=O)(=O)c1cc(-c2cc(C)no2)ccc1C | . | . | . | 4% | . | .
CCc1ccc(NC(=O)CCc2ccc(C)o2)cc1 | . | 37* | 4% | -7% | 1% | 4%
CC(=O)N=C1SC2CS(=O)(=O)CC2N1c1ccc(-c2nc3ccc(C)cc3s2)cc1 (centres undefined) | 54* | 18* | . | . | 9% | -1%
Cc1ccc(CS(=O)(=O)CC(C)(O)c2ccccc2)cc1 (centres undefined) | 8 | -5 | 6% | 2% | -4% | -7%
CCN(c1ncnc2c1cnn2-c1cccc(Cl)c1)C1CCCCC1 | . | . | . | 1% | . | .
C/C(=N\N1CCCCCC1)c1c(O)n(-c2ccc(C)cc2)c(=O)[nH]c1=O | + | 43* | 15% | -8% | 0% | 2%
CC(C)C[C@H](NC(=O)CNC(=O)[C@H](CCC(N)=O)NC(=O)[C@H](CC(C)C)NC(=O)[C@H](CC(C)C)NC(=O)[C@H](CCCNC(=N)N)NC(=O)[C@H](CCC(N)=O)NC(=O)[C@H](CC(C)C)NC(=O)[C@H](CCCNC(=N)N)NC(=O)[C@H](C)NC(=O)CNC(=O)[C@H](CCC(=O)O)NC(=O)[C@H](CCCNC(=N)N)NC(=O)[C@H](CC(C)C)NC(=O)[C@H](CCCNC(=N)N)NC(=O)[C@H](CO)NC(=O)[C@H](CC(C)C)NC(=O)[C@H](CCC(=O)O)NC(=O)[C@H](CO)NC(=O)[C@@H](NC(=O)[C@H](Cc1ccccc1)NC(=O)[C@@H](NC(=O)CNC(=O)[C@H](CC(=O)O)NC(=O)[C@H](CO)NC(=O)[C@@H](N)Cc1cnc[nH]1)[C@@H](C)O)[C@@H](C)O)C(=O)N[C@H](C(N)=O)C(C)C | -14 | -6 | . | . | 8% | .
Cc1c(NC(=O)c2cn3ccccc3n2)cccc1-n1cnnn1 | 33 | 15* | 4% | 0% | -4% | 3%
O=C1/C(=C/c2ccncc2)Cc2ccccc21 | . | . | -28% | -16% | . | .
COC(=O)c1ccc(/C=N/n2c(C)nc3ccccc3c2=O)cc1 | 41* | 21* | . | -3% | -1% | 4%
COC(=O)c1ccc(CN(Cc2ccc(OC)c(OC)c2)S(=O)(=O)c2ccc(F)c(C(=O)Nc3cc(C)ccc3C)c2)cc1 | . | . | . | 5% | . | .
C1=Cc2ccccc2Nc2ccccc21 | 20 | -3 | -28% | -3% | -4% | -4%
O=C(NCc1cc([N+](=O)[O-])ccc1O)c1cccnc1Sc1ccc(Cl)cc1 | 43* | 40* | -3% | -5% | . | -1%
CCOC(=O)C1CCCN(C(=O)c2ccc3c(c2)N(Cc2ccc(Cl)cc2)C(=O)c2ccccc2S3=O)C1 (centres undefined) | . | . | . | -7% | . | .
CC(=O)OCC(=O)c1c[nH]c2ccccc12 | 19 | 13 | 0% | -3% | -16% | -3%
Cc1cc(C(=O)N/N=C/c2cccc(Cl)c2Cl)no1 | 76* | 38* | 20% | 1% | -9% | -2%
COCCn1c(SCC(=O)NC2CCCCC2)nnc1-c1ccncc1 | -15 | -5 | 5% | -2% | 4% | -2%
O=C(NNc1ccc(C2CCCCC2)cc1)C(O)(c1ccccc1)c1cccs1 (centres undefined) | 37 | 16* | 18% | -4% | -8% | 3%
